{
  "source": "the supplement of paper PMC7366291",
  "conditions_in_all_cases": "25 µM; exposure: 24-48 hpf",
  "key": {"[1]": {"test_system": "Danio rerio Tg(wt1b:EGFP) embryo, pronephros", "assay": "glomerular separation, fold change vs DMSO control; higher = glomeruli further apart (abnormal)", "method_in_brief": "(§1)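 Dechorionated Tg(wt1b:EGFP) zebrafish embryos were incubated at 28.5°C from 24 to 48 hpf with 25 μM compound in HEPES-buffered E3 containing 0.5% DMSO and 0.003% PTU. Distances and angles between 16 manually set points on maximum projections of dorsal pronephros images were measured in Fiji, with values over 2 SD from the feature mean excluded. Each feature is a fold change relative to the mean of same-day DMSO-treated embryos.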"}, "[2]": {"test_system": "Danio rerio Tg(wt1b:EGFP) embryo, pronephros", "assay": "glomerular width (mean of left and right), fold change vs DMSO control; higher = wider glomerulus", "method_in_brief": "as §1"}, "[3]": {"test_system": "Danio rerio Tg(wt1b:EGFP) embryo, pronephros", "assay": "fraction of imaged embryos annotated as normal kidney; higher = less nephrotoxic; extreme values may be limits of the assay", "method_in_brief": "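Dechorionated Tg(wt1b:EGFP) zebrafish embryos were incubated with 25 μM compound in 0.5% DMSO, 5 mM HEPES-buffered E3 and 0.003% PTU from 24 to 48 hpf at 28.5°C. Pronephroi were then imaged by widefield fluorescence, and the fraction of embryos per treatment assigned by hand to the normal-kidney category is given.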"}, "[4]": {"test_system": "Danio rerio Tg(wt1b:EGFP) embryo, pronephros", "assay": "pronephric angle neck segment to proximal convoluted tubule (mean of left and right), fold change vs DMSO control; higher = larger pronephric angle", "method_in_brief": "as §1"}},
  "note": "Where a name gives a salt, the structure may show the parent alone. ± gives the standard deviation or the standard deviation of the averaged measurements.",
  "data": [
    {"smiles": "CN(Cc1cnc2nc(N)nc(N)c2n1)c1ccc(C(=O)N[C@@H](CCC(=O)O)C(=O)O)cc1", "note": "(racemic) [Amethopterin (R,S)]", "values": [
      {"measurement": "glomerular separation", "setting": "[1]", "value": "1.29 ± 0.49"},
      {"measurement": "glomerular width", "setting": "[2]", "value": "0.996 ± 0.022"},
      {"measurement": "fraction of imaged embryos annotated as normal kidney", "setting": "[3]", "value": 0.75},
      {"measurement": "pronephric angle neck segment", "setting": "[4]", "value": "1.03 ± 0.036"}
    ]},
    {"smiles": "CN(C)CCN(Cc1ccccc1)c1ccccn1", "note": "[Tripelennamine hydrochloride]", "values": [
      {"measurement": "glomerular separation", "setting": "[1]", "value": "0.843 ± 0.37"},
      {"measurement": "glomerular width", "setting": "[2]", "value": "0.982 ± 0.054"},
      {"measurement": "fraction of imaged embryos annotated as normal kidney", "setting": "[3]", "value": 1},
      {"measurement": "pronephric angle neck segment", "setting": "[4]", "value": "1.1 ± 0.083"}
    ]},
    {"smiles": "C#C[C@]1(O)CC[C@H]2[C@@H]3CCC4=CCCC[C@@H]4[C@H]3CC[C@@]21C", "note": "[Lynestrenol]", "values": [
      {"measurement": "glomerular separation", "setting": "[1]", "value": "0.801 ± 0.38"},
      {"measurement": "glomerular width", "setting": "[2]", "value": "0.994 ± 0.054"},
      {"measurement": "fraction of imaged embryos annotated as normal kidney", "setting": "[3]", "value": 0.917},
      {"measurement": "pronephric angle neck segment", "setting": "[4]", "value": "1.02 ± 0.051"}
    ]},
    {"smiles": "CC(=O)N(CC(C)C(=O)O)c1c(I)cc(I)c(N)c1I", "note": "(stereo not given) [Iocetamic acid]", "values": [
      {"measurement": "glomerular separation", "setting": "[1]", "value": "0.546 ± 0.25"},
      {"measurement": "glomerular width", "setting": "[2]", "value": "0.974 ± 0.011"},
      {"measurement": "fraction of imaged embryos annotated as normal kidney", "setting": "[3]", "value": 0.917},
      {"measurement": "pronephric angle neck segment", "setting": "[4]", "value": "0.986 ± 0.024"}
    ]},
    {"smiles": "CCOC(=O)C(C)(C)Oc1ccc(Cl)cc1", "note": "[Clofibrate]", "values": [
      {"measurement": "glomerular separation", "setting": "[1]", "value": "2.62 ± 1.7"},
      {"measurement": "glomerular width", "setting": "[2]", "value": "0.608 ± 0.044"},
      {"measurement": "fraction of imaged embryos annotated as normal kidney", "setting": "[3]", "value": 0},
      {"measurement": "pronephric angle neck segment", "setting": "[4]", "value": "1.66 ± 0.033"}
    ]},
    {"smiles": "C#CCN(C)Cc1ccccc1", "note": "[Pargyline hydrochloride]", "values": [
      {"measurement": "glomerular separation", "setting": "[1]", "value": "1.04 ± 0.29"},
      {"measurement": "glomerular width", "setting": "[2]", "value": "1.09 ± 0.052"},
      {"measurement": "fraction of imaged embryos annotated as normal kidney", "setting": "[3]", "value": 0.833},
      {"measurement": "pronephric angle neck segment", "setting": "[4]", "value": "0.95 ± 0.015"}
    ]},
    {"smiles": "C#C[C@]1(O)CC[C@H]2[C@@H]3CCC4=CC(=O)CC[C@@H]4[C@H]3CC[C@@]21C", "note": "[Norethindrone]", "values": [
      {"measurement": "glomerular separation", "setting": "[1]", "value": "0.967 ± 0.35"},
      {"measurement": "glomerular width", "setting": "[2]", "value": "0.934 ± 0.068"},
      {"measurement": "fraction of imaged embryos annotated as normal kidney", "setting": "[3]", "value": 0.909},
      {"measurement": "pronephric angle neck segment", "setting": "[4]", "value": "1 ± 0.022"}
    ]},
    {"smiles": "COc1ccc(C(=O)CC(=O)c2ccc(C(C)(C)C)cc2)cc1", "note": "[Avobenzone]", "values": [
      {"measurement": "glomerular separation", "setting": "[1]", "value": "0.991 ± 0.29"},
      {"measurement": "glomerular width", "setting": "[2]", "value": "1.05 ± 0.063"},
      {"measurement": "fraction of imaged embryos annotated as normal kidney", "setting": "[3]", "value": 0.667},
      {"measurement": "pronephric angle neck segment", "setting": "[4]", "value": "1.005 ± 0.0096"}
    ]},
    {"smiles": "CC1CS(=O)(=O)CCN1/N=C/c1ccc([N+](=O)[O-])o1", "note": "(stereo not given) [Nifurtimox]", "values": [
      {"measurement": "glomerular separation", "setting": "[1]", "value": "0.837 ± 0.36"},
      {"measurement": "glomerular width", "setting": "[2]", "value": "0.986 ± 0.038"},
      {"measurement": "fraction of imaged embryos annotated as normal kidney", "setting": "[3]", "value": 0.917},
      {"measurement": "pronephric angle neck segment", "setting": "[4]", "value": "0.938 ± 0.045"}
    ]},
    {"smiles": "CN(C)CCC=C1c2ccccc2C=Cc2ccccc21", "note": "[Cyclobenzaprine hydrochloride]", "values": [
      {"measurement": "glomerular separation", "setting": "[1]", "value": "1.02 ± 0.31"},
      {"measurement": "glomerular width", "setting": "[2]", "value": "0.977 ± 0.043"},
      {"measurement": "fraction of imaged embryos annotated as normal kidney", "setting": "[3]", "value": 0.833},
      {"measurement": "pronephric angle neck segment", "setting": "[4]", "value": "1.03 ± 0.0042"}
    ]}
  ]
}
